Laboratory results taken from PubChem BioAssay (Tox21).
Inconclusive results are not listed. The source made the active and inactive calls. Unless noted, calls come from the whole dose curve; as a rule, active = well fitted curve in the direction sought with a large enough effect in the repeat runs; inconclusive = weak or mixed curves; inactive = no such curve, though single readings can be large; an effect the other way counts as inactive or inconclusive.

Assays:
[1] = qHTS assay to identify small molecule antagonists of the vitamin D receptor (VDR) signaling pathway - cell viability counter screen (AID 743225); settings: VDR-bla HEK293T viability, CellTiter-Glo luminescence, 16 h; series mostly up to 61 µM; note: nearly all actives have a fitted effect of over 50% in size
Method in brief: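 Compounds were pinned onto VDR-bla HEK 293T cells together with 1-alpha,25-dihydroxyvitamin D3 at 3 nM final. After 16 h at 37C and 5% CO2 plus the reporter readout, cell viability was measured by CellTiter-Glo luminescence (30 min, room temperature).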

[2] = qHTS assay to identify small molecule agonists of the NFkB signaling pathway - cell viability counter screen (AID 1159515; calls by dose curve; note: nearly all actives have a fitted effect of over 55% in size; note: potency is the fitted concentration of half-maximal effect); settings: NFkB-bla ME-180 viability, CellTiter-Glo luminescence, 5 h; series mostly up to 61 µM
Method in brief: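 ME-180 NFkB-bla cells, 2,000/well; overnight attach; compound 5 hr, 37 C/5% CO2; LiveBLAzer substrate 1.5 hr RT; then CellTiter-Glo in same wells, 30 min RT, luminescence read.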

[3] = qHTS assay to identify small molecule agonists of the endoplasmic reticulum stress response signaling pathway (AID 1159516; active = well fitted activation curve with a large enough effect in the signal ratio in the repeat runs, not every such curve was filed as active; the % refers to the signal ratio); settings: ESRE-bla HeLa, ER stress beta-lactamase reporter, 5 h; series mostly up to 61 µM
Method in brief: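 HeLa ESRE-bla reporter line; cpd 5 h, 37 C/5% CO2; LiveBLAzer B/G FRET substrate 2 h RT; ex 405, em 460/530 nm.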

[4] = qHTS assay to identify small molecule agonists of the endoplasmic reticulum stress response signaling pathway - cell viability counter screen (AID 1159517; calls by dose curve; note: nearly all actives have a fitted effect of over 50% in size; note: potency is the fitted concentration of half-maximal effect); settings: ESRE-bla HeLa viability, CellTiter-Glo luminescence, 5 h; series mostly up to 61 µM
Method in brief: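 ESRE-bla HeLa cells (1,500/well) were plated overnight at 37 C and exposed to compounds for 5 hr. After the 2 hr beta-lactamase substrate read, CellTiter-Glo went into the same wells, and luminescence was read after 30 min at room temperature.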

[5] = qHTS assay to identify small molecule agonists of the AP-1 signaling pathway - cell viability counter screen (AID 1159525; calls by dose curve; note: nearly all actives have a fitted effect of over 55% in size; note: potency is the fitted concentration of half-maximal effect); settings: ME-180 AP-1-bla cells viability, ATP luminescence, 5 h; series mostly up to 76.8 µM
Method in brief: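 Intracellular ATP by Cell Titer Glo luminescence (30 min, RT) in the same ME-180 AP-1-bla wells after the 5 h compound exposure at 37 °C. Normalised to tetra n-octyl ammonium bromide and DMSO controls.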

[6] = qHTS assay to identify small molecule agonists of the RXR signaling pathway - cell viability counter screen (AID 1159529); settings: RXR-alpha-bla HEK293T viability, CellTiter-Glo, 16 h; series mostly up to 76.8 µM; note: nearly all actives have a fitted effect of over 50% in size; note: potency is the fitted concentration of half-maximal effect
Method in brief: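 Compounds dissolved in DMSO were pinned onto HEK 293T cells carrying a beta-lactamase reporter under RXR-alpha control and incubated 16 hr. Cytotoxicity was then quantified by CellTiter-Glo luminescence.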

[7] = qHTS assay to identify small molecule antagonists of the retinoid acid receptor (RAR) signaling pathway - cell viability counter screen (AID 1159551); settings: C3RL4 cells viability, ATP luminescence (CellTiter-Glo), 6 h; series mostly up to 92.4 µM; note: nearly all actives have a fitted effect of over 35% in size
Method in brief: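 C3RL4 RARE-luciferase line; cpds + retinol 1 uM final, 6 h, 37 C/5% CO2; CellTiter-Glo ATP luminescence, 30 min RT.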

[8] = qHTS assay to identify small molecule agonists of the vitamin D receptor (VDR) signaling pathway - cell viability counter screen (AID 743224); settings: VDR-bla HEK293T viability, CellTiter-Glo luminescence, 16 h; series mostly up to 62.6 µM; note: nearly all actives have a fitted effect of over 50% in size
Method in brief: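 Cytotoxicity counter screen: VDR-bla cells, 16 h compound exposure at 37C, 5% CO2; CellTiter-Glo luminescence, 30 min RT, same wells as bla read.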

[9] = qHTS assay to identify small molecule antagonists of the retinoid-related orphan receptor gamma (ROR-gamma) signaling pathway - cell viability counter screen (AID 1159520); settings: Tet-on RORgamma CHO cells viability, ATP luminescence, 16 h; series mostly up to 92.4 µM; note: nearly all actives have a fitted effect of over 50% in size
Method in brief: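 Cytotoxicity was read from cellular ATP (CellTiter-Glo luminescence) after 16 hr at 37 C with 1 uM doxycycline induction. The inducer was added 2 hr after compound transfer to Tet-on ROR gamma CHO cells.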

[10] = molecular target: Nuclear receptor ROR-gamma (Homo sapiens) (UniProt P51449); assay: qHTS assay to identify small molecule antagonists of the retinoid-related orphan receptor gamma (ROR-gamma) signaling pathway (AID 1159521; note: nearly all actives have a fitted effect of over 50% in size; note: potency is the fitted concentration of half-maximal effect); settings: Tet-on RORgamma CHO cells, RORE-luciferase, 16 h; series mostly up to 92.4 µM
Method in brief: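 Test compounds were applied to Tet-on RORγ CHO cells 2 h ahead of doxycycline hyclate (1 uM final). Luciferase reporter activity was quantified by luminescence after 16 h at 37 C and 5% CO2.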

[11] = qHTS assay to identify small molecule agonists of the AP-1 signaling pathway (AID 1159526; calls by dose curve); settings: ME-180 (cervical carcinoma) AP-1-bla reporter, beta-lactamase FRET ratio, 5 h; series mostly up to 76.8 µM
[12] = molecular target: Retinoic acid receptor RXR-alpha (Homo sapiens) (UniProt P19793); assay: qHTS assay to identify small molecule agonists of the RXR signaling pathway (AID 1159527; calls by dose curve; note: nearly all actives have a fitted effect of over 35% in size); settings: HEK293T RXRa-UAS-bla, beta-lactamase ratio, 16 h; series mostly up to 76.8 µM
Method in brief: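 Using 9-cis retinoic acid as the reference agonist, chemicals were tested in HEK 293T cells […] for 16 hr; substrate loading lasted 2 hr at room temperature.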

[13] = qHTS assay to identify small molecule antagonists of the retinoic acid receptor (RAR) signaling pathway (AID 1159552; note: nearly all actives have a fitted effect of over 50% in size; note: potency is the fitted concentration of half-maximal effect); settings: C3RL4 RARE luciferase reporter, retinol-stimulated, 6 h; series mostly up to 92.4 µM
Method in brief: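 Test chemicals and DMSO controls were pin-transferred onto C3RL4 cells a day after seeding; retinol (1 uM final) followed at once. Luminescent reporter output was quantified after 6 hr of co-incubation and 30 min with detection reagent.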

[14] = qHTS assay to identify small molecule agonists of the retinoic acid receptor (RAR) signaling pathway (AID 1159553); settings: C3RL4 RARE luciferase reporter, agonist, 6 h; activation: at 73.3 µM (top of the series) unless noted; note: potency is the fitted concentration of half-maximal effect
Method in brief: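 RARE-luc C3RL4 cells; overnight attachment 37 C/5% CO2; compound (DMSO) 6 hr; luciferase reagent, 30 min RT; luminescence read-out.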

Measured: Potency

Sequence of Retinoic acid receptor RXR-alpha (Homo sapiens) (P19793 whole entry, looked up): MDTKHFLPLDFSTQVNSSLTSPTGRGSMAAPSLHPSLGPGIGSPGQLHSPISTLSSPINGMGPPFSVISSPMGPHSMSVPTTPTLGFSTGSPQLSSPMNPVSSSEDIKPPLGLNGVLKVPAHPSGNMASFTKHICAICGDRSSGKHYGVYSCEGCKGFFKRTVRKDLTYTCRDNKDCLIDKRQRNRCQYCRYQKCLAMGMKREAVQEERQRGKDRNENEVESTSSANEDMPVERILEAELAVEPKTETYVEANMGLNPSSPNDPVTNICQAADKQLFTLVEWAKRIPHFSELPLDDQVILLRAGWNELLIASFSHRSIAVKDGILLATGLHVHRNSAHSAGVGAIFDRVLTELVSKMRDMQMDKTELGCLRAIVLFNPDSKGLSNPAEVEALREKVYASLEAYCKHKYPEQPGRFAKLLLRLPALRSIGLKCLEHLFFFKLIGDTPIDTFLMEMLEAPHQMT

S=C([S-])NCCNC(=S)[S-].S=C([S-])NCCNC(=S)[S-].[Mn+2].[Zn+2]
inactive: [1] | [2] | [3] | [4] | [5] | [6] | [7]

Cc1ccc(C(=O)O)cc1
not listed: [4]
inactive: all other assays above

Sc1nc2ccccc2s1
inactive: [1] | [2] | [3] | [4] | [5] | [6] | [7] | [13]

OC12N=C(c3ccccc3)SC1Cc1cc(Cl)ccc12 (centres undefined)
active: [6] 54.9 µM | [14] 1.22 µM
not listed: [9] | [10] | [11] | [12]
inactive: all other assays above

CC1(C)CCC[C@]2(C)[C@H]3CC(=O)O[C@]3(C)CC[C@@H]12
inactive: [8] | [1] | [2] | [3] | [4] | [10] | [14]

CN1CCN(Cc2cc(-c3ccc4[nH]c(=O)oc4c3)co2)[C@@H](c2ccc(F)cc2)C1
inactive: [2] | [3] | [4] | [5] | [6] | [7]
active: [10] 26.3 µM

CCc1cccc(CC)c1NC(=O)CN(CC(=O)O)CC(=O)O
not listed: [4]
inactive: all other assays above

CCC(=O)C(=O)CC
not listed: [4]
inactive: all other assays above

C=CC(=O)Nc1cc2c(Nc3ccc(F)c(Cl)c3)ncnc2cc1OCCCN1CCOCC1
active: [2] 15.1 µM | [4] 16.9 µM | [6] 4.77 µM | [13] 7.5 µM
inactive: [8] | [1] | [3] | [10]

[Cu+]
inactive: [1] | [2] | [3] | [4] | [5] | [12] | [6] | [7]

CC(CO)Oc1ccccc1 (centres undefined)
not listed: [1] | [4]
inactive: all other assays above

C/C=C/C=C/COC(=O)C(C)C
active: [13] 27.3 µM
not listed: [7] | [9] | [10] | [12] | [14]
inactive: all other assays above

c1ccc(SSc2ccccc2)cc1
inactive: [8] | [1] | [2] | [3] | [4] | [10] | [5] | [7]

CN1CCCCC1CCN1c2ccccc2Sc2ccc(S(C)=O)cc21 (centres undefined)
active: [10] 29.8 µM
not listed: [9] | [11] | [13]
inactive: all other assays above

Cc1cc(C(C#N)c2ccc(Cl)cc2)c(Cl)cc1NC(=O)c1cc(I)cc(I)c1O (centres undefined)
active: [10] 29.8 µM
inactive: [8] | [1] | [2] | [3] | [4] | [5] | [7]

O=C(O)c1cc(=O)c2ccccc2o1
not listed: [4]
inactive: all other assays above

O=c1[nH]c2ccccc2n1CCCN1CCN(C(c2ccccc2)c2ccccc2)CC1
inactive: [8] | [1] | [2] | [3] | [4] | [5] | [11] | [7]

O=S(=O)(O)c1ccc(N=Nc2c(O)ccc3ccccc23)cc1
inactive: [8] | [2] | [3] | [4] | [11] | [14]

Cc1cc(-c2ccc(N=Nc3cc(S(=O)(=O)O)c4ccccc4c3N)c(C)c2)ccc1N=Nc1cc(S(=O)(=O)O)c2ccccc2c1N
active: [10] 30.8 µM
not listed: [1] | [4] | [8]
inactive: all other assays above

C[Si](Cl)(c1ccccc1)c1ccccc1
not listed: [9] | [10] | [11] | [13] | [14]
inactive: all other assays above

CCCCCC(C)OC(=O)COc1ccc(Cl)c2cccnc12 (centres undefined)
active: [5] 34.7 µM | [6] 11 µM
not listed: [8] | [9] | [11] | [12]
inactive: all other assays above
